Pf growth 48h – inhibits P. falciparum growth in the first generation, 48 h. P. falciparum luciferase growth in erythrocytes, 48 h. Potency, µM (titrated, usually from 28.7 µM), for the others: at the highest dose activity change, negative = inhibition, usual class: inhibitors. actives 5.9% (n = 310,000); note: potency is the fitted concentration of half-maximal effect; % is set by controls: 0 for no effect and ±100 for the full control effect
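Growth was read as firefly luciferase luminescence after a 48 h, 37 C, 5% CO2 exposure of compounds to reporter-bearing P. falciparum cultures (0.1% parasitemia, 2% hematocrit final) in Albumax-supplemented RPMI 1640.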
Pf growth 96h – inhibits malaria parasite growth, 96 h. P. falciparum luciferase reporter growth, 96 h. Potency, µM (series often up to 28.7 µM), for inactives: at the top dose activity change, negative = inhibition, hits mostly inhibitors. actives 6.9% (n = 320,000). AID 504834; note: potency is the fitted concentration of half-maximal effect; % is set by controls: 0 for no effect and ±100 for the full control effect
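Erythrocytes infected with luciferase-expressing P. falciparum were dispensed at 2% hematocrit and 0.05% parasitemia (final), then incubated with compounds 96 hours at 37 C in 5% CO2. Luminescence after detection reagent addition reported growth.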
RE007 growth inh – less growth of the S. pombe RE007 Vpr strain; S. pombe RE007 Vpr strain, BacTiter-Glo ATP luminescence, 24 h; Potency, µM (titrated, usually from 92.2 µM), for the others: top-dose activity change, negative = less growth, usual class: inhibitors; actives 0.21% (n = 360,000); active = well fitted falling curve with a large enough effect; inconclusive = small, poorly fitted or top-dose-only effect; inactive = no such curve, though single readings can be large or run the other way; note: potency is the fitted concentration of half-maximal effect; % is set by controls: 0 for no effect and ±100 for the full control effect; nearly all actives have a fitted effect of over 50% in size
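Fission yeast RE007 carrying one integrated HIV-1 vpr copy, seeded at OD 0.01 in PMG+AL medium with 23 nL pinned compound. Grown 24 h at 30 degrees; viability read by BacTiter-Glo luminescence after 5 min.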
SARS PLpro yeast-1 – blocks SARS-CoV papain-like protease in a yeast assay; actives 0.19% (n = 330,000); S. cerevisiae expressing SARS-CoV PLpro, growth rescue; Potency, µM (doses to about 32.9 µM), for the others: at the top dose activity, positive = growth rescue, usual class: activators; calls by dose curve; note: potency is the fitted concentration of half-maximal effect; 0% is about no effect; nearly all actives have a fitted effect of over 55% in size
NS1 inh – inhibitors of influenza NS1 protein function; Potency, µM (doses to about 46.1 µM), for inactives: at the top dose activity, positive = more growth; actives 0.4% (n = 270,000); AID 2326; calls by dose curve; note: potency is the fitted concentration of half-maximal effect; actives are rising curves; nearly all actives have a fitted effect of over 50% in size
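A cell-based growth assay was used: compounds that relieve NS1-induced slow growth of budding yeast raise OD600. Assay medium was yeast nitrogen base with ammonium sulphate and -URA supplement, pH 6.0, with 2% galactose.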
SARS PLpro yeast-2 – Inhibits SARS-CoV PLP in yeast, hit validation. shares compounds with SARS PLpro yeast-1. yeast expressing SARS-CoV PLpro, growth phenotype rescue. calls only. actives 19% (n = 1,000). AID 652038; call rule not given here
Active calls of the source: *; i = inactive; ? = inconclusive; nt = not tested or not shown; + = active, no number. This is a sample that favours compounds with a hit; in the whole collection about 9.5% have one here. Unless noted, calls come from the whole dose curve; as a rule, active = well fitted inhibition curve with a large enough effect; inconclusive = small, poorly fitted or top-dose-only effect, or another doubt; inactive = no such curve, though single readings can be large or run the other way.

SMILES	Pf growth 48h	Pf growth 96h	RE007 growth inh	SARS PLpro yeast-1	NS1 inh	SARS PLpro yeast-2
C=CCc1ccc(OCCn2cncn2)c(OC)c1	8%	0%	4%	?	-14%	i
O=C1c2ccccc2NC(c2cn[nH]c2-c2ccccc2)N1O (stereo not drawn)	21%	34%	25%	?	18%	i
c1ccc(C[C@H]2CN=C(Nc3ccccc3)N2CCC2CCCC2)cc1	?	?	-14%	0%	nt	nt
CC1CCC2(CC1)SCC(=O)N2c1ccccc1 (stereo not drawn)	2%	93%	12%	25%	-9%	nt
Cc1ccc(C2CC(=O)Oc3cc(O)ccc32)cc1 (stereo not drawn)	33%	-9%	-23%	7%	0%	nt
COc1ccc(CCn2c(C)cc(C(=O)CCl)c2C)cc1OC	?	?	2%	10µM*	nt	+
Cc1ccccc1C(=O)/C(C#N)=N/Nc1c(C)n(C)n(-c2ccccc2)c1=O	1.7µM*	12%	nt	20µM*	-1%	i
O=C(O)CSc1c(-c2ccccc2)c2cc(Cl)ccc2[nH]c1=O	10%	-10%	2%	?	27%	i
N#C/C(=C\C=C\c1ccccc1[N+](=O)[O-])C(=O)NC1CCCCC1	?	?	-3%	?	nt	i
CCCN(CCC)CCNC(=O)Cn1cc2c(n1)-c1c(oc(C(=O)N3CCCC3)c1C)CC2	nt	nt	-8%	nt	nt	nt
CC(=Nc1ccccc1)C1=C(O)COC1=O	nt	-5%	-7%	?	6%	i
NC1CCN(c2cccc(Cl)n2)CC1	-3%	-15%	nt	nt	-9%	nt
CCOC(=O)C1(CC2CCCCO2)CCN(C(=O)NCc2ccccc2)CC1 (stereo not drawn)	2%	?	5%	0%	-3%	nt
CCN(CC)c1ccc(/C=N/NC(=O)c2c(Cl)cnn2C)c(O)c1	?	?	?	?	-64%	i
COc1ccc(C(=O)CC(=O)C(=O)NCCc2cccc(C)c2)cc1	-8%	12%	-6%	20µM*	8%	+
COc1cccc(C(=O)Oc2c(CN3CCOCC3)cc(Cl)c3cccnc23)c1	4.7µM*	nt	-24%	?	-11%	i
CN(CC(=O)Nn1cnnc1)S(=O)(=O)c1ccc(Br)cc1	24%	36%	-4%	3.5µM*	-46%	i
CN(Cc1cccs1)C(=O)CSc1nc(N)cc(N)n1	11%	25%	3%	1%	nt	nt
O=C(Nc1cc(-c2ccccc2)nn1C1CCCCC1)c1ccc(Cl)cc1	nt	nt	5%	?	nt	i
CCNC(=O)N(C)C[C@H]1N[C@@](CC)(C(=O)OC)[C@H]2C(=O)N(C)C(=O)[C@@H]12	nt	nt	-22%	1%	nt	nt
COc1ccc2c(c1)OC[C@H]1[C@H]2N2C(=O)CN(CC3CCCO3)C(=O)[C@@]2(C)[C@H]1c1ccccc1 (stereo partly drawn)	?	?	-13%	0%	nt	nt
CCOC(=O)N1CCN(C(=O)CSCC(=O)Nc2nc(-c3ccc(Cl)s3)cs2)CC1	?	?	10%	13µM*	-13%	?
COc1ccc(S(=O)(=O)N(CCc2ccccc2)CC(=O)O)cc1Cl	16%	nt	17%	?	-6%	i
CN(C)/C=C/C(=O)c1ccc(Br)cc1	27%	0%	-19%	-4%	-62%	nt
C[C@@H]1CN([C@@H](C)CO)C(=O)CCCn2nncc2CO[C@H]1CN(C)S(=O)(=O)c1ccc(-n2cccn2)cc1	nt	nt	-20%	nt	nt	nt
CC1CCCN(C(=O)CCc2nnc(-c3ccc4c(c3)OCO4)o2)C1 (stereo not drawn)	24%	?	34%	-8%	-6%	nt
O=C(Cn1cnc2c(nnn2Cc2ccccc2F)c1=O)NCC1CCCO1 (stereo not drawn)	4%	8%	-2%	?	?	i
COc1ccc(CCNC(=O)C(=O)NCC2OCCN2S(=O)(=O)c2ccccc2)cc1OC (stereo not drawn)	-5%	?	1%	11µM*	5%	i
Cc1ccc(NS(=O)(=O)c2cc(NC(=O)c3ccc4c(c3)NC(=O)CS4)ccc2C)c(C)c1	?	?	3%	-1%	-1%	nt
COc1cccc(Nc2nc(-c3cccnc3)cs2)c1	123%	-24%	1%	5%	-42%	nt

Compound activity as filed in PubChem.
